Test results as given in PubChem BioAssay (Tox21).
Records with an inconclusive call do not appear. Activity calls are given as the source filed them. Calls come from the whole dose curve; as a rule, active = well fitted curve in the direction sought with a large enough effect in the repeat runs; inconclusive = weak or mixed curves; inactive = no such curve, though single readings can be large; an effect the other way counts as inactive or inconclusive.

Experiments:
[1] = qHTS assay to identify small molecule agonists of the RXR signaling pathway - cell viability counter screen (AID 1159529); note: nearly all actives have a fitted effect of over 50% in size; note: potency is the fitted concentration of half-maximal effect;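 for activity change, negative = cytotoxicity: HEK 293T cells carrying an RXR-alpha UAS beta-lactamase reporter; series mostly up to about 77 µM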
How it was run: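 Viability read-out for the RXR-alpha agonist qHTS: luminescent CellTiter-Glo signal after 30 min at RT. HEK 293T bla reporter cells, 2% charcoal-stripped FBS, 16 hr compound incubation; tetraoctyl ammonium bromide as cytotoxic control.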

[2] = qHTS assay to identify small molecule antagonists of the retinoid acid receptor (RAR) signaling pathway - cell viability counter screen (AID 1159551); note: nearly all actives have a fitted effect of over 35% in size; note: potency is the fitted concentration of half-maximal effect
How it was run: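 Luminescent ATP quantitation (CellTiter-Glo) gave cell viability in C3RL4 cells exposed to test chemicals for 6 h at 37 C alongside 1 uM final retinol.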

[3] = qHTS assay to identify small molecule antagonists of the retinoic acid receptor (RAR) signaling pathway (AID 1159552; note: nearly all actives have a fitted effect of over 50% in size; note: potency is the fitted concentration of half-maximal effect)
How it was run: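 Using a RARE-driven luciferase construct in C3RL4 cells, retinol at 1 uM final provided the agonist stimulus while compounds were co-applied. After 6 hours at 37 C, luminescence was recorded to flag inhibitors of retinol signaling.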

[4] = qHTS assay to identify small molecule agonists of the retinoic acid receptor (RAR) signaling pathway (AID 1159553); note: potency is the fitted concentration of half-maximal effect
How it was run: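 Luminescence from a RARE-driven luciferase reporter in C3RL4 cells served as the read-out, measured after 30 min with detection reagent at room temperature. Compounds in DMSO were applied for 6 hr at 37 C following overnight seeding.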

[5] = qHTS assay to identify small molecule agonists of the estrogen related receptor (ERR) signaling pathway (AID 1224820)
How it was run: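 Cells: ERR line from NTP, 2,000/well. Pre-incubation 6 h, 37 C/5% CO2. Compound (DMSO) pin transfer, 18 h 37 C. One-Glo, 30 min RT, luminescence.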

[6] = qHTS assay to identify small molecule agonists of the estrogen related receptor signaling pathway with the pleiotropic PPARgamma coactivator (PGC) (AID 1224823)
How it was run: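 Steps: plate PGC/ERR cells at 2,000 cells/well; incubate 6 h, 37 C/5% CO2; pin-transfer compounds (DMSO); incubate 18 h, 37 C; add One-Glo; 30 min RT; read luminescence.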
% is set by controls: 0 for no effect and ±100 for the full control effect.

CCOc1cc(OCC)c(C(=O)CCC(=O)O)cc1OCC
inactive: Potency [1] | Potency [2] | Potency [3] | Potency [4]

CCCCCCCCCO
inactive: Potency [1] | Potency [2] | Potency [3] | Potency [4]

O=C1[C@H](CC[C@H](O)c2ccc(F)cc2)[C@@H](c2ccc(O)cc2)N1c1ccc(F)cc1
inactive: Potency [1] | Potency [2] | Potency [3] | Potency [4]

Oc1ccc(O)c2c(O)cccc12
inactive: Potency [1] | Potency [2] | Potency [3] | Potency [4]

CC(C(=O)O)c1ccc(C(=O)c2ccccc2)s1 (configuration not stated)
inactive: Potency [1] | Potency [2] | Potency [3]
active: Potency [4] 8.41 µM

CC(=O)Nc1ccc(/C=N/NC(N)=S)cc1
inactive: Potency [1] | Potency [2] | Potency [3] | Potency [4]

CC(=O)OCCc1ccccc1
inactive: Potency [1] | Potency [2] | Potency [3] | Potency [4]

N#Cc1c(F)cccc1F
inactive: Potency [1] | Potency [2] | Potency [3] | Potency [4]

NC(N)=NN=C(/C=C/c1ccc([N+](=O)[O-])o1)/C=C/c1ccc([N+](=O)[O-])o1
active: Potency [1] 8.49 µM | Potency [2] 13.3 µM | Potency [3] 7.5 µM | Potency [4] 2.11 µM

O=C(O)c1cccc(N(Cc2cccnc2)c2ccc(OC(F)F)c(OC(F)F)c2)c1
inactive: Potency [1] | Potency [2] | Potency [3] | Potency [4]

O=C(Cl)c1c(Cl)cccc1Cl
inactive: Potency [1] | Potency [2] | Potency [3] | Potency [4]

CC(C(=O)O)c1ccc(-c2ccccc2)c(F)c1 (configuration not stated)
inactive: Potency [1] | Potency [2] | Potency [3] | Potency [4]

O=C(O)c1cn(C2CC2)c2cc(Cl)c(F)cc2c1=O
inactive: Potency [1] | Potency [2] | Potency [3] | Potency [4]

CCCCCC/C=C/C=O
inactive: Potency [1] | Potency [2] | Potency [3] | Potency [4]

CCCc1ccccc1
inactive: Potency [1] | Potency [2] | Potency [3] | Potency [4]

Cc1ccc(C)o1
inactive: Potency [1] | Potency [2] | Potency [3] | Potency [4]

FC(F)(F)C(F)(F)C(F)(F)C(F)(F)C(F)(F)C(F)(F)CCI
inactive: Potency [1] | Potency [2] | Potency [3] | Potency [4]

O=C(O)C(c1ccc(Cl)cc1)c1ccc(Cl)cc1
inactive: Potency [1] | Potency [2] | Potency [3] | Potency [4]

CC1CCc2cc(F)cc3c(=O)c(C(=O)O)cn1c23 (configuration not stated)
inactive: Potency [1] | Potency [2] | Potency [3] | Potency [4]

Nc1cnn([C@@H]2O[C@H](CO)[C@@H](O)[C@H]2O)c(=O)n1
inactive: Potency [1] | Potency [2] | Potency [3] | Potency [4]

CCCCOc1cc(C(=O)OCCN(CC)CC)ccc1N
inactive: Potency [1] | Potency [2] | Potency [3] | Potency [4]

Cc1cccc(C(C)(C)C)c1O
inactive: Potency [1] | Potency [2] | Potency [3] | Potency [4]

N[C@H]1C(O)O[C@H](CO)[C@H](O)[C@@H]1O (some centres not stated)
inactive: Potency [1] | Potency [2] | Potency [3] | Potency [4]

CCN(CCO)CCCC(C)Nc1ccnc2cc(Cl)ccc12 (configuration not stated)
inactive: activity change, negative = cytotoxicity [1] -6.26% [at 6.97 µM] | activity change, negative = cytotoxicity [2] 0.797% [at 8.39 µM] | activity, negative = inhibition [3] -1.6% [at 8.39 µM] | activation [4] 0.716% [at 8.36 µM]

SC1CCCC1
inactive: Potency [1] | Potency [2] | Potency [3] | Potency [4]

CCOc1nc2cccc(C(=O)O)c2n1Cc1ccc(-c2ccccc2-c2nn[nH]n2)cc1
inactive: Potency [1] | Potency [2] | Potency [3] | Potency [4]

c1ccc(OCc2ccc(CCCN3CCOCC3)cc2)cc1
active: Potency [4] 13.3 µM
inactive: Potency [1] | Potency [2] | Potency [3]

CCCCCCCCCCCCC(=O)O
active: Potency [1] 24.6 µM
inactive: Potency [2] | Potency [3] | Potency [4]

CC1=CC(=O)/C(=C(/C)O)C(=O)O1
inactive: Potency [1] | Potency [2] | Potency [3] | Potency [4]

O=C(/C=C/c1ccc(O)c(O)c1)O[C@@H]1C[C@](O)(C(=O)O)C[C@@H](O)[C@H]1O
inactive: Potency [1] | Potency [2] | Potency [3] | Potency [4]

CC(C)(Oc1ccc(Cl)cc1)C(=O)OCCCOC(=O)C(C)(C)Oc1ccc(Cl)cc1
inactive: Potency [1] | Potency [2] | Potency [3] | Potency [4]

CCCCCC(CO)CCC (configuration not stated)
inactive: Potency [1] | Potency [2] | Potency [3] | Potency [4]

COc1ccc(C(C)=O)cc1
inactive: Potency [1] | Potency [2] | Potency [3] | Potency [4]

C=C(C)C(=O)OCCN(C)C
inactive: Potency [1] | Potency [2] | Potency [3] | Potency [4]

NC(=S)N/N=C/c1cccnc1
inactive: Potency [1] | Potency [2] | Potency [3] | Potency [4]

CN(c1nccc(=O)[nH]1)C1CCN(c2nc3ccccc3n2Cc2ccc(F)cc2)CC1
inactive: Potency [1] | Potency [2] | Potency [3] | Potency [4]

O=C(c1ccc(O)cc1)c1ccc(O)cc1
inactive: Potency [1] | Potency [3] | Potency [4]

CCCCCCCCCCCCCCCBr
inactive: Potency [1] | Potency [3] | Potency [4]

CC(C)CC=O
inactive: Potency [1] | Potency [2] | Potency [4]

C=Cc1c(C)c2cc3[nH]c(cc4nc(cc5nc(cc1[nH]2)C(C)=C5CCC(=O)O)C(CCC(=O)O)=C4C)c(C)c3C=C
inactive: Potency [1] | Potency [2] | Potency [3] | Potency [4] | outcome [5] | outcome [6]

Cl/C(=C\n1cncn1)c1ccc(Cl)cc1Cl
inactive: Potency [1] | Potency [3] | Potency [4]
